Assay outcomes (PubChem BioAssay)
HPGD inh: inhibitors of human 15-hydroxyprostaglandin dehydrogenase (HPGD); P15428; purified HPGD, NADH fluorescence kinetic, PGE2 substrate; Potency, µM, hits mostly inhibitors; 4.3% of 150,000 active; AID 894; active means well fitted inhibition curve with a large enough effect, not every such curve was filed as active; inconclusive means small, poorly fitted or top-dose-only effect, or another doubt; inactive means no such curve, though single readings can be large or run the other way
Target sequence (P15428 whole entry, looked up): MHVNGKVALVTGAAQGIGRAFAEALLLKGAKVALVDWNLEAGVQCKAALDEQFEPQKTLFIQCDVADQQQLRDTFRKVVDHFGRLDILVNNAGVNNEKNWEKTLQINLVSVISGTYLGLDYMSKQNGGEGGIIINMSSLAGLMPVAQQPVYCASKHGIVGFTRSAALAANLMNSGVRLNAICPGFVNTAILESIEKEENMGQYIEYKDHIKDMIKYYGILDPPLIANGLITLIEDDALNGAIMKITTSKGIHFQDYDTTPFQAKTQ
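NADH formation kinetics: reaction with 30 uM PGE2 and 1 mM NAD+ (final), 20 nM enzyme, Tris-HCl pH 8 with Tween 20, after 15 min compound preincubation at room temperature. Fluorescence change, last versus first of five reads.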
HTT aggregate: reduces HttQ103-GFP aggregates in PC12 cells | 1.1% of 220,000 active | PC12 HttQ103-GFP aggregates, Acumen cytometry, 40 h | Potency, µM (top dose mostly 46.1 µM), actives largely listed as inhibitors; further: nearly all actives have a fitted effect of over 60% in size
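Aggregates are detected as GFP objects 1–25 µm with signal 6 STDEV over background in lysates of induced PC12 cells. These carry Huntingtin exon 1 with 103 glutamines fused to GFP under an ecdysone promoter; compounds titrated.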
LMNA splice mod: changes lamin A minigene splicing in HeLa cells | HeLa LMNA splicing GFP/RFP minigene ratio, 48 h | 0.01% of 200,000 active | Potency, µM (titrated, usually from 46.1 µM), usual class: inhibitors; active means well fitted inhibition curve with a large enough effect in the signal ratio, with a control signal flat, not every such curve was filed as active; inconclusive means small, poorly fitted or top-dose-only effect, or effect the other way, or a change in a side signal; the % refers to the signal ratio
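S3 HeLa stable clones carrying a lamin A-EGFP splicing minigene plus DsRed2 were seeded at 600 cells/well in Opti-MEM with 2% FBS, pin-dosed and incubated 48 h at 37°C. Acumen cytometry (488 nm) gave the GFP/RFP total-intensity ratio.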
ALDH1A1 block: ALDH1A1 (human) enzyme inhibition; P00352; Purified ALDH1A1, NADH fluorescence, propionaldehyde substrate; Potency, µM (titrated, usually from 75.3 µM), most hits filed as inhibitors; 7.3% of 220,000 active; AID 1030; active means well fitted inhibition curve with a large enough effect, not every such curve was filed as active; inconclusive means small, poorly fitted or top-dose-only effect, or another doubt; inactive means no such curve, though single readings can be large or run the other way
Target sequence (P00352 whole entry, looked up): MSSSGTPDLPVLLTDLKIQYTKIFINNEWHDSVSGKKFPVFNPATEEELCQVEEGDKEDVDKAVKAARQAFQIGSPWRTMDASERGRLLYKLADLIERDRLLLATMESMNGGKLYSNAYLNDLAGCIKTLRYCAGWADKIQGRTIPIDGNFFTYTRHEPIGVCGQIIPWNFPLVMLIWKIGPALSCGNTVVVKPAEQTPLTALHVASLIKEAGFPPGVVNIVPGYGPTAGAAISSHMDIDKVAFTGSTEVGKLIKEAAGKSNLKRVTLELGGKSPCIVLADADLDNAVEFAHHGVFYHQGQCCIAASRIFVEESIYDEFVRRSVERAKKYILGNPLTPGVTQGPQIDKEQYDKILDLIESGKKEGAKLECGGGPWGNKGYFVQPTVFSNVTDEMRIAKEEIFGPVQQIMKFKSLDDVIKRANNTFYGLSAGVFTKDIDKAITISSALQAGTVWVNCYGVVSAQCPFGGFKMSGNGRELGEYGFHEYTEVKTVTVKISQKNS
HTT cytoprotect: protects HTT-Q103 PC12 cells, measured by ATP; AID 1471; Potency, µM (series often up to 56.4 µM), most hits filed as activators; 0.14% of 230,000 active; PC12 HTT-Q103 induced, cytoprotection, ATP luminescence, 40 h; further: nearly all actives have a fitted effect of over 45% in size
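PC12 cells with ecdysone-inducible HTT exon 1 Q103-GFP, induced with 100 nM tebufenozide and co-treated with library compounds in a dose series (1536-well, 1500 cells/well). Cytoprotection read as ATP content by ATPlite luminescence.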
A number is an active result; . = inactive; ? = inconclusive; / = no result shown; [ ] = dose if it differs, or a comment. In the library only some 8.8% were active in any assay of this set; here they are far more common. Unless noted, the call rests on the fitted dose curve; in most records, active means well fitted curve in the direction sought with a large enough effect; inconclusive means small, poorly fitted or top-dose-only effect, or another doubt; inactive means no such curve, though single readings can be large; an effect the other way counts as inactive or inconclusive.

SMILES	HPGD inh	HTT aggregate	LMNA splice mod	ALDH1A1 block	HTT cytoprotect
Cc1ccccc1CNC(=O)c1ccccc1C(=O)O	.	0.0089µM	.	.	/
COc1ccc(N2CSC3=C(C#N)C(c4cc(OC)ccc4OC)CC(=O)N3C2)c(OC)c1 (stereo not given)	7.9µM	.	.	8.9µM	.
CC(C)N(C(=O)c1sc2cc([N+](=O)[O-])ccc2c1Cl)C(C)C	28.2µM	.	.	?	.
CCC(=NCCN1CCNCC1)C1=C(O)CC(C)(C)CC1=O	.	.	.	?	.[10 µM]
Cc1[nH][nH]c(=O)c1C(c1ccc(-c2ccc(F)cc2)o1)c1c(C)[nH][nH]c1=O	/	.[9.22 µM]	?	25µM	.[10 µM]
COc1ccc2[nH]c(C)c(C(=O)CN3CCc4cc(OC)c(OC)cc4C3)c2c1	/	.	.	10µM	.
CCN1CCCC1CNC(=O)c1csc2c1CCCC2 (stereo not given)	.	.	.	.	.[10 µM]
COc1ccc(C2=NN(S(=O)(=O)c3ccccc3)C(c3ccccc3)C2)cc1 (stereo not given)	/	.[9.22 µM]	/	/	.[10 µM]
CC(C)(C)c1ccc(C(=O)OCCNC(=O)c2c(Cl)nc3ccccn23)cc1	11µM	.	.	?	.
O=C(COc1ccc(Cl)cc1)N1CCCCC1	25µM	.	.	.	.
COc1ccc(C/C(C)=N/NC(=S)Nc2ccccc2)cc1	.	.	.	22µM	.[10 µM]
CCN(CC)CCNC(=O)c1c2c(nc3ccccc13)C(=O)N(C1CCCCC1)C2	/	/	.	/	/
O=S(=O)(Cc1nc2ccccc2s1)c1ccccc1	.	.	.	.	.[10 µM]
CC1(C)[C@@H](O)CC[C@@]2(C)[C@H]1CC[C@]1(C)[C@H]2C(=O)C=C2[C@@H]3C[C@@](C)(C(=O)O)CC[C@]3(C)CC[C@@]21C	/	/	/	/	.
C[C@](O)(c1ccccc1)c1nccc2ccccc12	.	/	/	.[13.5 µM]	.[10 µM]
COc1cccc(C(=O)NCC(=O)OCC(=O)Nc2ncc(Cl)cc2Cl)c1	/	.	.[9.22 µM]	.	.
Cc1cccc(NC(=S)NNC(=O)c2csc3c2CCC(C)C3)c1 (stereo not given)	.	?	?	22µM	.
Cc1cc(Nc2cc(F)ccc2C)n2ncnc2n1	.	.	.	.	.
Oc1ccc(Nc2nc(-c3ccc(O)cc3)cs2)cc1	?	?	?	22µM	.[10 µM]
Cc1ccc(OC(=O)c2snnc2C)cc1C	/	/	.	/	/
O=C1NCCCC2c3c(cc(Br)c(O)c3Br)OC12N1CCCCC1 (stereo not given)	13µM	.	.	7.9µM	.
O=C(COc1ccccc1)NCCSc1ccccc1	.	.	.	.	.
Cc1ccc(N(C)C(=O)Cn2ncc3c([nH]c4ccccc43)c2=O)cc1C	/	/	.	/	/
CC(C)(C)C(=O)Nc1ccc(-c2nc3ccccc3s2)cc1	/	/	.	/	/
CCOC(=O)c1cccc(NC(=O)c2sc3nc[nH]c(=O)c3c2C)c1	/	/	.	/	/
SMILES	HPGD inh	HTT aggregate	LMNA splice mod	ALDH1A1 block	HTT cytoprotect
CCOc1ccc(CC(=O)NC2CC(=O)N(c3cccc(F)c3)C2)cc1 (stereo not given)	/	/	.	/	/
O=C(Cn1ncc2c1-c1ccccc1OC2)N1CCc2ccccc21	.	.	?	.	.
O=C(N/N=C1/C[C@@H](O)[C@@H](O)[C@@H]2[C@@H]3C(=O)N(Cc4ccccc4)C(=O)[C@H]3CC[C@H]12)OCc1ccccc1	/	/	/	.[13.5 µM]	.[10 µM]
Cc1cc2n(n1)CCCN2C(=O)Nc1cccc(C)c1C	/	/	.	/	/
CCCCC(CC)CCC(CC(C)C)OS(=O)(=O)O (stereo not given)	/	.	/	/	.
COc1ccc(F)cc1S(=O)(=O)NC1CCCC1	.	.	.	.	.
Oc1csc(Cc2nc(-c3ccccc3F)cs2)n1	/	.	/	18µM	.
CC(C)C(OC(=O)c1cc2occc2n1C)C(=O)NCc1ccc2c(c1)OCO2 (stereo not given)	13µM	.	?	?	.
Oc1cccc(C(=S)N2CCN(Cc3ccccc3)CC2)c1	14.1µM	.	.	11.2µM	.[0.074 µM]
Cc1cccc(/C(N)=N/OC(=O)CCCN2C(=O)c3ccccc3C2=O)c1	.	.	.	.	.
O=C(OCn1ncc(Cl)c(Cl)c1=O)c1cccc(C(F)(F)F)c1	17.8µM	.	?	0.631µM	.
CCCCNC(=O)/C=C/c1ccc(OC)c(Br)c1	25.1µM	.	.	.	.[10 µM]
O=C(Cn1c(SCc2ccc(F)cc2)nc2cccnc21)Nc1ccccc1F	/	/	.	/	/
O=C(O)c1ccc(CSc2nc3ccccc3o2)cc1	28µM	.	.	.	.
CCCC(C)NNC(=O)c1cc2ccccc2[nH]1 (stereo not given)	13µM	.	.	.	.
COc1c(Cl)cc(C(=O)Nc2ccccc2-c2ccccc2)cc1Cl	.	.	.[0.0737 µM]	13µM	.
Cc1nc(NS(=O)(=O)c2ccccc2)sc1NC(=O)OCCN(C)C	.	.	.	14µM	.
Cc1cc(NC(=O)CSc2nc3ccsc3c(=O)n2Cc2ccccn2)n[nH]1	.	.	.	.	.
C/C(=N\NC(=O)c1ccc([N+](=O)[O-])cc1Cl)c1ccccc1	/	.[9.22 µM]	/	?	.[10 µM]
COc1ccc(CCNC(=O)c2ccc(CNS(=O)(=O)c3ccc(C(C)(C)C)cc3)cc2)cc1OC	.	.	.	?	.[10 µM]
COc1cccc(CC2(CO)CCCN(Cc3ccc(-c4ccco4)cc3)C2)c1 (stereo not given)	/	.[9.22 µM]	/	11µM	.[10 µM]
O=C(NCCCN1CCOCC1)c1cc(C(=O)C2CCCCC2)c[nH]1	/	.	.	25µM	.[10 µM]
Cc1cccn2c(CN(C)CC3CCCCO3)c(C(=O)N3CCCCC3)nc12 (stereo not given)	/	.	/	0.199µM	.
C[N+]1=C(/C=C/Nc2ccccc2Cl)C(C)(C)c2ccccc21	.	13µM	?	?	.[10 µM]
CCC(=O)N1CCN(c2ccc(NC(=O)c3ccc([N+](=O)[O-])o3)cc2Cl)CC1	/	20µM	/	14.1µM	0.631µM
SMILES	HPGD inh	HTT aggregate	LMNA splice mod	ALDH1A1 block	HTT cytoprotect
CC1=C(C(=O)Nc2cccc(C(F)(F)F)c2)C2(CCCCCC2)OC1=O	/	/	.	/	/
COc1ccc(Cl)cc1N(C(C)C(=O)NC1CCCC1)S(C)(=O)=O (stereo not given)	/	.	.	.	.
COc1ccc2[nH]cc(CC(N)C(=O)O)c2c1 (stereo not given)	.	/	/	.	.
CCOC(=O)c1sc(NC(=O)COC(=O)CNC(=O)c2ccco2)c(C(=O)OCC)c1C	.	.	?	28.2µM	.[10 µM]
CCOc1ccc(Br)cc1S(=O)(=O)NC(=O)c1ccccc1	/	.[9.22 µM]	/	.	.[10 µM]
CN1C(=O)C2(c3ccccc31)N(c1cccc(F)c1)C(=O)CS2(=O)=O (stereo not given)	/	/	.	/	/
CC1(C)CC(N(Cc2cccs2)C(=O)c2ccco2)CCO1 (stereo not given)	.	.	.	10µM	.[0.074 µM]
Cc1ccc(C)c(N2CCN(C(=O)Cn3cnc4onc(-c5ccc(F)cc5)c4c3=O)CC2)c1	/	/	.	/	/
CC(C)CC(c1nnnn1C1CCCCC1)N1CCN(c2ncccn2)CC1 (stereo not given)	.	.	?	?	.
COc1cccc(NC(=O)N2CCN(c3nc(-c4cccc(OC)c4)cs3)CC2)c1	/	.[9.22 µM]	/	/	.[10 µM]
COc1ccc(S(=O)(=O)Nc2nnc(CC(C)(C)C)s2)cc1	/	/	.	11µM	/
